Compounds without any hit were thinned out: in the full panel of roughly 83,000, 20% have a hit.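 48-hour exposure, single concentration, 96-well plates; percent growth endpoint where 0 means no net growth. Active: below 10.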 Activity calls are given as the source filed them.

This experiment concerns MDA-MB-468 breast. Briefly: NCI-60 one-dose screen, 48 h (100 = growth as untreated, 0 = no growth, -100 = all killed). The conditions noted are these: 10 µM unless noted.
For the molecule `CCCCCCCCCCCCCCCc1ccc(N)c(OC2OC(CO)C(O)C(O)C2O)c1` (centres undefined), the growth was 76.5% (inactive).
For `CCOC(=O)CNP(=O)(OC[C@@H](Cc1ccccc1)NC(=O)c1cc2ccccc2s1)Oc1ccccc1` (some centres undefined) the value was -5% (active); for `CCN(CC)CCCC(C)Nc1cnc(C(=O)Nc2ccc(Cl)c3cccnc23)cn1` (centres undefined), -28% (active); for `CCCCCCCCCCCC1=NC(C)(C)CN1C(C)C`, -1.36% (active).
The same measure for `COc1c(B(O)O)cc(F)cc1-c1nc2ccc3[nH]ncc3c2c2c1CCCC2`: -4.35% (active); for `Cc1cc(=O)oc2cc(OC(=O)N3CCN(C)CC3)ccc12`: 107% (inactive).
In the case of `COC(=O)C(CCC(=O)CCl)N1C(=O)c2ccccc2C1=O` (centres undefined), the growth was 32.1% (inactive).
The same measure for `CCCCn1c(=O)c(-c2cc(-c3ccc(Cl)cc3)nc(-c3ccc(Cl)cc3)c2)cc2ccc(Cl)cc21`: 95% (inactive); for `O=C(O)C(O)C(O)C(=O)O.[NH-]C1CCCCC1[NH-].[Pt+2]` (centres undefined): 95.5% (inactive); for `Oc1[nH]c2ccc(Cl)cc2c1/C=c1/ccc2c(c1)N=C(c1ccc(F)cc1)N=2`: 9.65% (active).
The same measure for `CCCCCc1c(C)[nH]c(/C=C2\N=C(c3ccc[nH]3)C=C2CC)c1C`: -92.1% (active).
For `Cc1c(C(=O)/C=C/Nc2c(Cl)cc(S(N)(=O)=O)cc2Cl)sc2nc3ccccc3n12` the value was 102% (inactive); for `O=C1N=c2ccccc2=C1c1sc(=S)n(C2CC(=O)N(c3ccc(Cl)cc3)C2=O)c1O` (centres undefined), 95.2% (inactive).
In the case of `COc1cc(OC)cc(C2=C3CC[C@@H]4[C@H](CC[C@]5(C)C(=O)CC[C@@H]45)C3=CC3C(O)c4cccnc4N4C(=O)COC234)c1` (some centres undefined), the growth is 105% (inactive).
